High-throughput results from PubChem.
Hits are enriched below; roughly 21% of the tested compounds scored in any of these assays.
Cycloheximide cs: counter-screen for Shiga toxin inhibitors: cycloheximide protein synthesis inhibition. cell reporter, cycloheximide protein synthesis inhibition counterscreen. max response, %. 12% of 300,000 active. AID 2314; in the data active = max response mostly above about 13%, no sharp cut-off; inactive = mostly below about 14%; also: read at 38.3 µM for the half of the compounds with a filed dose; 0% is about no effect
NS1 function inh: blocks influenza NS1 protein function; Potency, µM (highest dose often 46.1 µM), without a hit: at the highest dose activity, positive = more growth; 0.4% of 270,000 active; AID 2326; calls by dose curve; also: potency is read from the fitted curve at half-maximal effect; actives are rising curves; nearly all actives have a fitted effect of over 50% in size
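Recovery from NS1-induced slow growth read by OD600 in budding yeast switched to galactose assay medium (pH 6.0, -URA) at 1:100 dilution. Compound 23 nl per well; the matching strain lacking NS1 serves as control.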
SARS PLpro yeast: inhibitors of SARS-CoV papain-like protease in yeast | S. cerevisiae expressing SARS-CoV PLpro, growth rescue | Potency, µM (titrated, usually from 32.9 µM), for the others: at the highest dose activity, positive = growth rescue, hits mostly activators | 0.19% of 330,000 active; calls by dose curve; also: potency is read from the fitted curve at half-maximal effect; 0% is about no effect; nearly all actives have a fitted effect of over 55% in size
Pf growth 96h: P. falciparum growth inhibition at 96 hours; P. falciparum luciferase reporter growth, 96 h; Potency, µM (top dose mostly 28.7 µM), for inactives: at the top dose activity change, negative = inhibition, usual class: inhibitors; 6.9% of 320,000 active; AID 504834; also: potency is read from the fitted curve at half-maximal effect; % is scaled to controls: 0 for no effect and ±100 for the full control effect
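Cell-based qHTS: luciferase-tagged P. falciparum in erythrocytes (2% hematocrit, 0.05% parasitemia final) incubated with compounds for 96 hours, 37 C, 5% CO2; luciferase detection reagent then added and luminescence measured.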
Pf growth 48h: P. falciparum growth inhibition at 48 hours (one generation); Potency, µM (highest dose often 28.7 µM), for inactives: top-dose activity change, negative = inhibition, usual class: inhibitors; 5.9% of 310,000 active; P. falciparum luciferase growth in erythrocytes, 48 h; AID 504832; also: potency is read from the fitted curve at half-maximal effect; % is scaled to controls: 0 for no effect and ±100 for the full control effect
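Cell-based growth assay: transgenic P. falciparum expressing firefly luciferase, cultured in red cells within RPMI 1640 containing 0.5% w/v Albumax, 24 mM bicarbonate and gentamycin. A drop in luciferase activity indicates inhibition.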
Shiga inhibitor: blocks Shiga toxin action in Vero cells. Vero cells, Shiga toxin protein synthesis inhibition reporter. inhibition, % at 38.7 µM. 9.2% of 290,000 active. AID 2315; in the data active = inhibition mostly above about 28%, no sharp cut-off; inactive = mostly below about 43%; also: 0% is about no effect
* = called active by the depositor; ? = inconclusive; / = no result given; [ ] = another dose, or the depositor's remark. Unless noted, calls follow the shape of the dose curve; as a rule, active = well fitted inhibition curve with a large enough effect; inconclusive = small, poorly fitted or top-dose-only effect, or another doubt; inactive = no such curve, though single readings can be large or run the other way.

SMILES	Cycloheximide cs	NS1 function inh	SARS PLpro yeast	Pf growth 96h	Pf growth 48h	Shiga inhibitor
COc1ccc(N(C(=O)Cn2nnc(-c3ccc(C)o3)n2)C(C(=O)NC2CCCC2)c2ccncc2)cc1 (stereo unspecified)	-9	1%	1%	2%	?	29
C/C(=N\NC(=O)c1cc2ccccc2cc1O)c1cc2ccccc2o1	9	9%	0%	?	?	14
COc1ccccc1NC(=S)N1CCCc2ccccc21	5	/	5%	84%	80%	6
Cc1cccc(N2CCN(C(=O)NC(C)c3ccc(F)c(F)c3)CC2)c1C (stereo unspecified)	-3	-9%	-4%	12µM*	12µM*	3
CCOC(=O)c1ccc2[nH]c3ccccc3c2c1	37*	-1%	-6%	41%	?	63*
O=C(NCc1ccccc1)c1nccnc1CO	-5	6%	1%	10µM*	-21%[0.00184 µM]	-7
CCOc1ccccc1NC(=O)c1c(NC(=O)CCC(=O)O)sc2c1CCCCC2	6	6%	-1%	14%	?	6
Cc1ccnc(NS(=O)(=O)c2ccc(C(C)(C)C)cc2)c1	-3	1%	0%	38%	-3%	-3
CCCC(=O)c1c(C)c2ccccc2n1C	-1	?	7%	3.3µM*	-12%	36
O=C(O)Cc1sc(NC2CCCCC2)nc1-c1ccc(Cl)cc1	54*	15%	7%	?	-23%	42*
CN(CCC#N)CC(=O)Nc1ccc(NC(=O)CN(C)CCC#N)cc1	-1	2%	?	-11%	38%	-17
CCn1cc(/C=N/NS(=O)(=O)c2ccc(OC)cc2)c(C)n1	0	2%	5%	10%	/	-10
CCC(CC)C(=O)c1c[nH]c(C(=O)NCCCN2CCOCC2)c1	-2	-1%	2%	67%	7%	-11
C/C(=N\NC(=O)c1ccccc1O)C1C(=O)c2ccccc2C1=O	29*	-196%	14%	?	/	36
Cc1ccccc1C(=O)Nc1ccnn1C1CCN(C(=O)c2ccoc2)CC1	-4	7%	2%	2%	35%	-2
CC(C)(C)[C@H]1C=C(C(=O)NCc2nc3ccccc3[nH]2)O[C@@H](OCCCCO)C1	-3	2%	-3%	10µM*	?	-12
CCc1ccc(Nc2nc(N3CCOCC3)nc(N3CCOCC3)n2)cc1	-6	1%	-4%	9.3µM*	-26%	-9
Cc1ccc(Cn2nnc3c(=O)[nH]c(C4CCN(S(=O)(=O)Cc5ccccc5)CC4)nc32)cc1	31*	16%	4%	147%	?	78*
CC(C)=CCN1CCN(Cc2cnc(N3CCOCC3)s2)CC1CCO (stereo unspecified)	58*	-2%	-1%	12µM*	160%	98*
Cc1cc(C)c(S(=O)(=O)c2ccccc2C)c(OCC(C)(C)C)n1	2	-27%	-18%	?	?	-2
Cc1cccc(-n2nc3c(c2NC(=O)C(C)C)CSC3)c1	-2	14%	-4%	27%	29%	-3
COC(=O)c1ccc(C)c(-n2c(=O)n(Cc3ccccc3)c(=O)c3[nH]cnc32)c1	-5	6%	0%	0%	?	1
FC(F)(F)c1cccc(Cn2nnnc2-c2cc(Cl)cc(Cl)c2)c1	-3	-58%	-8%	?	35%	-5
Clc1ccc(-c2cn3nc4c(nc3n2)CCCC4)cc1	37*	-8%	-7%	/	138%	88*
O=S(=O)(c1ccccc1Cl)N1CCC(O)(c2ccc3c(c2)OCO3)CC1	3	-37%	14%	2.9µM*	6%	17
COc1cc2c(cc1OC)C(COc1ccc(F)cc1)N(C(=O)c1ccco1)CC2 (stereo unspecified)	13	-72%	-2%	?	12µM*	17
S=C(S)NCCN1CCNCC1	/	3%	/	/	/	/
CCOC(=O)c1c(N2C(=O)CC(Sc3ccccc3C(=O)O)C2=O)sc(C)c1C (stereo unspecified)	-2	-13%	-6%	53%	2.3µM*	-7
